High-throughput results (PubChem)
HTR5A ag – HTR5A agonists in luminescence cell assay, primary screen, counter-screen for OPRM1-OPRD1 heterodimer agonist project, full-deck HTS; 5-hydroxytryptamine receptor 5A (Homo sapiens), P47898; cell-based; activation, % at 9.3 µM; actives 0.61% (n = 340,000); in the data active = activation mostly above about 9.5%, no sharp cut-off; inactive = mostly below about 7.6%;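 note: 0% = cells with vehicle only and 100% = reference agonist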
Target sequence (P47898 whole entry, looked up): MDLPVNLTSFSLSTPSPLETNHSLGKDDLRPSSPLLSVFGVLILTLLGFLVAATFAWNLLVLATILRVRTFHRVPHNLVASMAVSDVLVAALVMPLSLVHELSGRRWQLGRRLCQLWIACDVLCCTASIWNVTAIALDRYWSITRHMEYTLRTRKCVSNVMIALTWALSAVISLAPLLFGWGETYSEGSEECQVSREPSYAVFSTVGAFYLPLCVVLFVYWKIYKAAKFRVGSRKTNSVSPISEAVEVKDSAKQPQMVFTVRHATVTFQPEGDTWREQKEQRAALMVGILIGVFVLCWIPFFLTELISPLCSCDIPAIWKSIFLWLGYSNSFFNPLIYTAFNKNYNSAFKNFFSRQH
HTR5A inv ag – HTR5A inverse agonists in luminescence cell assay, primary screen, counter-screen for OPRM1-OPRD1 heterodimer inverse agonist project, full-deck HTS; AID 504634, 2011; HTR5A cell line, inverse agonism; actives 0.083% (n = 340,000); inhibition, % at 9.3 µM; in the data active = inhibition mostly above about 23%, no sharp cut-off; inactive = mostly below about 18%;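 note: 0% = cells with DMSO and 100% = no-cell wells with DMSO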
MOR-DOR inv ag-1 – inverse agonists of MOR-DOR heterodimerization, primary screen, cell-based, luminescence; inhibition, % at 9.3 µM; cell-based MOR-DOR heterodimer luminescence, inverse agonism; actives 0.21% (n = 340,000); Mu-type opioid receptor (Homo sapiens) + Delta-type opioid receptor (Homo sapiens), …; AID 504357, 2011; in the data active = inhibition above about 22%, passing the limit was not always enough;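 note: 0% = cells with DMSO and 100% = wells without cells with DMSO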
MOR-DOR ag-1 – agonists of OPRM1-OPRD1 heterodimerization, primary screen, cell-based, luminescence; cells; actives 0.3% (n = 340,000); AID 504326, 2011; activation, % at 9.3 µM; in the data active = activation above about 18%;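 note: 0% = vehicle-treated cells and 100% = reference agonist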
MOR-DOR inv conf – inverse agonists of MOR-DOR heterodimerization, confirmation, cell-based, luminescence | shares compounds with MOR-DOR inv ag-1 | cells expressing OPRM1/OPRD1 heterodimer | inhibition, % at 9.3 µM | actives 20% (n = 580) | AID 504900, 2011; in the data active = inhibition above about 32%;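 note: 0% = cells with DMSO and 100% = wells lacking cells with DMSO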
HTR5A inv ctr2 – HTR5A inverse agonists, counter-screen for OPRM1-OPRD1 inverse agonist project, cell-based, luminescence; 580 tested, under 10 active; inhibition, % at 9.3 µM; shares compounds with MOR-DOR inv ag-1; AID 504914, 2011; HTR5A-expressing cells, inverse agonism;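 note: 0% = cells with DMSO and 100% = no-cell wells with DMSO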
MOR-DOR inv ag-2 – inverse agonists of MOR-DOR heterodimerization, counter-screen for HTR5A inverse agonist project, cell-based, luminescence | shares compounds with HTR5A inv ag | U2OS counter-screen cells, complementation luminescence | inhibition, % at 9.3 µM | 190 tested, under 10 active;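 note: 0% = cells with DMSO and 100% = wells without cells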
HTR5A inv confrm – HTR5A inverse agonists, retest of hits, confirmation, cell-based, luminescence. inhibition, % at 9.3 µM. AID 504916, 2011. HTR5A-expressing cells, inverse agonism. 190 tested, under 10 active. shares compounds with HTR5A inv ag;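 note: 0% = cells with DMSO and 100% = no cells with DMSO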
MOR-DOR ag-2 – OPRM1-OPRD1 heterodimerization promoters, counter-screen for HTR5A agonist project, cell-based, luminescence; shares compounds with HTR5A ag; U2OS counter-screen cells, complementation luminescence, 3 h; activation, % at 9.3 µM; actives 13% (n = 800); in the data active = activation above about 18%
HTR5A ag conf – HTR5A agonists, retest of hits, confirmation, cell-based, luminescence; shares compounds with HTR5A ag; HTR5A agonist cell assay; activation, % at 9.3 µM; actives 17% (n = 800); AID 504915, 2011; in the data active = activation above about 17%;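 note: 0% = cells with vehicle only and 100% = full reference agonist response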
* hit, by the source's call; · = no result shown. Compounds with a hit are over-represented: about 1.1% of the library has one in this group of screens. Unless noted, the rule behind the calls is not given here.

SMILES	HTR5A ag	HTR5A inv ag	MOR-DOR inv ag-1	MOR-DOR ag-1	MOR-DOR inv conf	HTR5A inv ctr2	others
CCCn1c(N)c(N(CCOC)C(=O)CSCC(=O)Nc2ccc(C)cc2)c(=O)[nH]c1=O	0	1	6	-1	·	·
NNc1nc(Nc2ccccc2)nc(N2CCCCC2)n1	-9	35*	-21	4	·	·	MOR-DOR inv ag-2=-24;HTR5A inv confrm=-157
O=C(CN1C(=O)c2ccccc2C1=O)NCC(=O)OCC(=O)c1cccc([N+](=O)[O-])c1	-1	1	73*	-15	45*	14
CN(C1=C(NC(=O)c2ccc(Cl)cc2)C(=O)c2ccccc2C1=O)c1ccccc1	-2	19	39*	-6	-19	-9
CCOC(=O)CCSc1nc(-c2ccc3c(c2)OCO3)cc(C(F)(F)F)c1C#N	18*	-42	-11	2	·	·	MOR-DOR ag-2=1;HTR5A ag conf=5
CC(NC(=O)c1ccc2ccccc2n1)c1ccccc1 (centres undefined)	5	-53	-2	0	·	·
CC(=O)c1cccc2c(O)c(C3=Nc4ccccc4C3=O)[nH]c12	2	14	36*	-7	-428	-11
CC(C)N(CCn1c(SCC(=O)Nc2cccnc2Cl)nc2ccccc2c1=O)C(C)C	-4	15	-8	1	·	·
Cc1nn(-c2ccc(F)cc2)c2sc(C(=O)N3CCCCCC3)cc12	-3	-8	5	-1	·	·
CC(=O)Oc1ccc(C(=O)Nc2ccc(C3(C#N)CCCC3)cc2)cc1	2	-6	17	-4	·	·
CCOC(=O)C1(CC2CC2)CCN(Cc2cn[nH]c2-c2cccc(F)c2)CC1	-3	-5	-111	16	·	·
CCOc1ccc(N=C2C(=O)Nc3ccc(C)c(Br)c32)cc1	-4	17	53*	-10	83*	11
O=C1N(c2ccccc2C(F)(F)F)O[C@@]1(c1ccccc1)C1CCCCC1	4	-21	12	-3	·	·
Cc1cc(C)n2nc(C(=O)OCC(=O)Nc3ccc(C)c(S(=O)(=O)N(C)C)c3)nc2n1	-2	10	13	-3	·	·
CC1(C)CC=CC(COC(=O)c2ccccc2C(=O)O)C1 (centres undefined)	-2	7	20	-5	·	·
Cc1cccc(NC(=S)NNc2ncc(C(F)(F)F)cc2Cl)c1	-2	49	45*	-9	33*	22
O=C(CC1(O)C(=O)N(Cc2ccccc2)c2ccccc21)c1ccncc1 (centres undefined)	-9	22	40*	-8	-152	-117
N#CC(C#N)=NNc1ccc([N+](=O)[O-])cc1	15*	-15	31*	-6	9	-11	MOR-DOR ag-2=-1;HTR5A ag conf=3
CCN(CC)CCCNC(=S)N1CCN(c2nc(-c3ccc(F)cc3)cs2)CC1	3	-13	-13	3	·	·
CCOc1ccc(NS(=O)(=O)c2ccc(C(=O)NCC(c3ccc(OC)cc3)N3CCCC3)cc2)cc1 (centres undefined)	-2	6	26*	-4	4	-1
O=C(c1ccco1)C(O)c1ccco1 (centres undefined)	-10	35*	70*	-14	-444	-54
CCOc1ccc(NC(=O)CN(C)C(=O)c2cccnc2Sc2ccc(C)c(C)c2)cc1OCC	5	18	4	-1	·	·
CCCCC(=O)Nc1nnn(CCC)n1	7	-16	2	0	·	·
CN1C(=O)/C(=C/c2ccc(O)c([N+](=O)[O-])c2)N(C)C1=S	5	11	33*	-6	8	19
O=C(Nc1cccc(S(=O)(=O)N2CCOCC2)c1)C1CCN(S(=O)(=O)c2ccccc2)CC1	4	-12	9	-2	·	·
SMILES	HTR5A ag	HTR5A inv ag	MOR-DOR inv ag-1	MOR-DOR ag-1	MOR-DOR inv conf	HTR5A inv ctr2	others
CC(C)[C@H](NC(=O)c1ccccc1)C(=O)OCC(=O)c1ccc(S(=O)(=O)N2CCCCC2)cc1	-1	1	30*	-5	-27	-6
CC(=O)OCC1(C)CN(c2ccccc2)NC1=O (centres undefined)	-1	3	42*	-9	25	1
COc1cc2cc(CCCOC(=O)c3cccc(Br)c3)oc(=O)c2cc1OC	6	-14	2	0	·	·
N#CC1(Nc2ccccc2)C(=O)Nc2ccccc21 (centres undefined)	-8	28	57*	-10	-439	7
CC(=O)OCC1(C)CN(c2ccccc2)N(C(C)=O)C1=O (centres undefined)	-5	11	40*	-8	-52	-202
N#CCCN(C(=S)NC(=O)c1ccco1)c1ccccc1F	0	-32	13	-2	·	·
CCn1cc(C2CC(=O)NC2=O)c2ccccc21 (centres undefined)	1	-11	3	-1	·	·
Cc1cc(C(=O)NNC(=S)NC(C)c2ccccc2)c2ccccc2n1 (centres undefined)	3	-12	34*	-6	5	-13
O=C1NC(=S)S/C1=C\c1cc(Cl)cc(Cl)c1O	0	-2	35*	-7	-59	-13
COc1cc(NC(=O)COc2ccccc2Cl)ccc1NC(=O)c1cccs1	8	-18	-33	4	·	·
Cc1ccc(C(=O)COC(=O)CN2C(=O)C3C4C=CC(C4)C3C2=O)cc1[N+](=O)[O-] (centres undefined)	-4	12	38*	-5	-70	-15
CNC(=O)Cn1ncc2c(C)n(Cc3ccc(C)cc3)c(C)c2c1=O	0	25	11	-2	·	·
O=C(COC(=O)c1cc(S(=O)(=O)NCc2ccccc2)ccc1O)NCc1ccccc1	6	-20	8	-2	·	·
Cn1cnc([N+](=O)[O-])c1S(=O)(=O)Nc1ccccc1	0	-1	17	-3	·	·
CC(C(=O)OCC(=O)c1cccc([N+](=O)[O-])c1)N1C(=O)C2C3CCC(C3)C2C1=O (centres undefined)	-4	11	54*	-7	17	6
CCCCNC(=O)C1CCC(CNS(=O)(=O)c2ccc(C)cc2)CC1 (centres undefined)	2	10	8	-1	·	·
